# Experimental data reported in PubChem BioAssay AID720517 (National Center for Advancing Translational Sciences (NCATS), 2013).
# Inconclusive results are not listed. Entries that show only a call come without a potency. Active and inactive are the calls of the source. Calls come from the whole dose curve; as a rule, active = well fitted activation curve with a large enough effect; inconclusive = small, poorly fitted or top-dose-only effect; inactive = flat fitted curve, though single readings scatter.
# Assay: qHTS for Inhibitors of Cell Surface uPA Generation: FP59 Counterscreen for Cherry-picked Compounds
# Potency is the fitted concentration of half-maximal effect.
row,Compound,Potency
1,COc1ccc(-c2cccc(-c3cc(=O)oc4cc(OC)c(OC)c(OC)c34)c2)cc1,inactive
2,CC1CC(C)CN(CCCNC(=O)CN2C(=O)CSc3ccc(S(=O)(=O)N4CCOCC4)cc32)C1 (configuration not stated),inactive
3,CN(CC(=O)N(C)CC(=O)Nc1c(Cl)cccc1Cl)Cc1ccccc1F,inactive
4,COc1ccc(OC)c(N2C(=O)CC(Cc3cc(C)cc(C)c3)C2=O)c1 (configuration not stated),inactive
5,COc1ccccc1N=Nc1c(C)[nH]n(-c2ccccc2)c1=O,inactive
6,CCOC(=O)CN1C(=O)N[C@@H](c2ccco2)C(C(=O)OC)=C1C,inactive
7,COc1cccc(NC(=O)c2nnn(CC(=O)Nc3cc(C)cc(C)c3)c2N)c1,inactive
8,O=C(CSc1ccc([N+](=O)[O-])cn1)Nc1nccs1,inactive
9,CC(C)c1ccc(SCc2noc(C(=O)NCC3CCCO3)c2C(=O)O)cc1 (configuration not stated),inactive
10,CCCCNC(=O)c1cc2c(-c3ccc(Cl)cc3)nn(C)c2s1,inactive
11,COc1cc(CNCc2ccc3c(c2)OCO3)c([N+](=O)[O-])cc1OC,inactive
12,C=CCNC(=S)NCC=C,inactive
13,Cn1cc(SCC(=O)Nc2nccs2)c2ccccc21,inactive
14,COc1ccc(NS(=O)(=O)c2c(C)n(C)c(=O)n(C)c2=O)cc1OC,inactive
15,Cc1ccc(S(=O)(=O)NC(=O)Nc2nccs2)cc1,inactive
16,COc1cc(NC(=O)COC(=O)c2cc(S(=O)(=O)N3CCCCC3)ccc2Cl)c(C)cc1[N+](=O)[O-],inactive
17,COc1ccccc1N1CCN(CC(=O)c2c(C)[nH]c3ccccc23)CC1,inactive
18,COc1ccc(CN2CCN(Cc3ccc(C(F)(F)F)cc3)CC2)cc1,inactive
19,CCN(CC)c1ccc(C=NCCc2ccc(S(N)(=O)=O)cc2)cc1,inactive
20,COc1ccc2nc(SC(C)C(=O)NC3(C#N)CCCCC3)[nH]c2c1 (configuration not stated),inactive
21,CCO[C@H]1OC(C(=O)N2CCCCCCC2)=C[C@@H](c2ccc(C(F)(F)F)cc2)[C@@H]1CCCO,inactive

row,Compound,Potency
1,Cc1ccc(CN2CCN(Cc3cc4ccccc4o3)CC2CCO)cc1 (configuration not stated),inactive
2,Fc1ccc(N2CCN(c3nc(CN4CCOCC4)nc4scc(-c5ccccc5)c34)CC2)cc1,inactive
3,CC1=CC(C)C(C[N+]2(C)CCCCC2)C(C)C1 (configuration not stated),inactive
4,CN(C)CCNC(=O)Nc1ccc([N+](=O)[O-])cc1,inactive
5,COc1ccc(C(=O)CC(=O)C(=O)Nc2ccccc2)cc1,inactive
6,CCc1c(C)sc(NC(=S)N2CC(C)OC(C)C2)c1C(=O)OC (configuration not stated),inactive
7,CCCc1nc2c(=O)n(C)c(=O)[nH]c2n1CCC,inactive
8,COC(=O)COc1cc2ccccc2cc1C(=O)Nc1ccccc1,inactive
9,COC(=O)CNC(=O)COC(=O)/C=C/c1ccccc1[N+](=O)[O-],inactive
10,COC(=O)C1=CN(Cc2ccc(F)cc2)C=C(C(=O)OC)C1c1ccc(O)c(OC)c1,inactive
11,O=C(CCN1CCN(c2ccccc2F)CC1)Nc1ccc(F)cc1,inactive
12,COc1ccc(C(=O)N[C@H](C(=O)NCc2cccs2)C(C)C)cc1,inactive
13,CSc1nc(-c2ccccc2)nc(C(Cl)Cl)n1,inactive
14,O=C(NCCCN1CCCC1=O)c1cccc(Oc2ccccc2)c1,inactive
15,C[C@H](CO)N1C[C@H](C)[C@H](CN(C)S(=O)(=O)c2cn(C)cn2)Oc2ccc(NC(=O)Nc3ccc(C(F)(F)F)cc3)cc2CC1=O,inactive
16,COc1ccccc1NC(=O)Cn1nnc(-c2ccccc2NC(=O)c2cc3ccccc3oc2=O)n1,inactive
17,Cc1ccc2cccc(OCCCOc3ccccc3CO)c2n1,inactive
18,S=C(Nc1ccccc1Cl)N1CCCC(c2ccccc2)=N1,23.3 µM (active)
19,O=C1[C@H]2[C@@H](c3ccc(F)cc3)N3C(=O)N(c4cccc(Br)c4)C(=O)[C@@]3(Cc3ccc(Cl)cc3)[C@H]2C(=O)N1C1CCCCC1,inactive
20,CCOC(=O)C1(CC2CCCCO2)CCN(Cc2nccn2-c2cccc(C)c2)CC1 (configuration not stated),inactive
21,O=[N+]([O-])c1ccc(-c2cn3c(n2)SCC3)cc1,inactive
